In PubChem BioAssay:
Calls of active or inactive are those of the source.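 Rule for the calls, unless noted: active = superoxide response below 65% of plate, a cut near 3 SD across the whole screen; inactive = the rest.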

Key:
[1] = inhibitors of CD8+ T cell-vesicle binding, pilot screen, LFA-1/ICAM-1 modulator project, MLPCN validation set, flow cytometry (AID 2523;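 active = response below a set limit, under 55% cells CD8-positive and vesicle-bound, and CD8 cells' 90th-percentile brightness under 279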;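 for vesicle binding response: mean PE anti-B7-1 fluorescence of CD8+ cells relative to row control; 100% = QL9-loaded vesicles with DMSO vehicle in the same plate row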); settings: 2C mouse CD8+ T cells, at 7 µM, stronger effect = lower value; double positive events: measured here: CD8+/vesicle+ event percentage
[2] = target: Integrin beta-1 (Homo sapiens) + Integrin alpha-4 (Homo sapiens) (UniProt P13612+P05556); experiment: inhibition of HUTS-21 binding to VLA-4, pilot screen, VLA-4 allosteric modulator project, U937 cells, HUTS-21 mAb, flow cytometry, validation set (AID 2674;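 active = inhibition above 50%, about 3 SD of the validation set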;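 note: antibody binding induced by the VLA-4 ligand LDV present at three times its Kd; 0% = LDV ligand with antibody and no compound and 100% = antibody without LDV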); settings: HUTS-21 LIBS mAb binding, at 6.7 µM, stronger effect = higher value, binding induced by LDV ligand
[3] = superoxide lowering in aged yeast cells, pilot screen, validation compound set (AID 2706);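 note: yeast exposed to compound for one week at 30 degrees C before staining; 100% = mean of all compound wells on the same plate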; settings: S. cerevisiae aging, superoxide DHE fluorescence; at 10 µM, stronger effect = lower value
[4] = target: Beta-adrenergic receptor kinase 1 (Homo sapiens) (UniProt P25098); experiment: GRK2 binders displacing RNA aptamer, biochemical, validation, human GRK2, bead flow cytometry (AID 488806;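 active = aptamer binding inhibition above 30%, about 3 SD of noise from non-fluorescent compounds; inactive = inhibition at or below 30%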); settings: bead-bound GRK2, FAM-aptamer displacement, at 10 µM, stronger effect = higher value
[5] = target: Beta-2 adrenergic receptor (Homo sapiens) (UniProt P07550); experiment: beta2AR agonists driving receptor internalization, pilot screen, cell-based, FAP fluorogen, flow cytometry, validation set (AID 504459;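 active = percent response above 42, roughly 3 SD of non-fluorescent test compounds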;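 note: agonist-driven loss of surface beta2AR via internalization measured by FAP dye flow cytometry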); settings: Am2.2-beta2AR cells, FAP surface receptor flow cytometry; at 10 µM; stronger effect = higher value
[6] = target: AP-2 complex subunit beta (Homo sapiens) (UniProt P63010); experiment: inhibitors of arrestin peptide binding to AP2, pilot screen, biochemical, validation set, GST-AP2 beads, flow cytometry (AID 504541;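 active = inhibition above 54%, about 3 SD of non-fluorescent compounds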;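 note: AP2 carries R879A mutation and is captured from E. coli lysate; bead-bound FITC arrestin peptide fluorescence measuring arrestin peptide binding to AP2; 0% = DMSO wells and 100% = excess unlabeled arrestin peptide control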); settings: FITC arrestin peptide, at 10 µM, stronger effect = higher value, AP2 beta2 appendage fragment, R879A mutant
[7] = yeast V-ATPase proton transport modulators, S. cerevisiae, pHLuorin, HTS validation (AID 504600; in the data active = response above about 15%;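 note: plate controls were DMSO for no effect and reference compound for full effect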); settings: S. cerevisiae pHLuorin cytosolic pH, at 10 µM, stronger effect = higher value
[8] = system: anti-desmoglein-3 scFv antibody binding to human DSG3; experiment: inhibitors of anti-DSG3 scFv binding to DSG3, pilot screen, biochemical, validation compound set, bead-based, flow cytometry (AID 588368;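 active = binding below the plate cutoff, the plate median minus 3 SD, with a reading above zero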;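 note: signal is the median channel fluorescence of bead-bound GFP antibody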); settings: Protein G beads, DSG3-Fc, scFv-GFP binding, at 10 µM, stronger effect = lower value
[9] = inhibitors of fungal efflux pumps CDR1, CDR2, MDR1, pilot screen, validation compound set, multiplex, phenotypic (AID 588506;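 active = efflux inhibition above 0.42, the validation set average plus 4 SD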;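 note: Nile Red retained in cells so higher fluorescence means more efflux inhibition; 0 = negative control wells and 1 = enniatin B 25 µM full block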); settings: S. cerevisiae pump-expressing triplex, Nile Red efflux flow cytometry; at 10 µM; stronger effect = higher value; the pumps come from Candida albicans
[10] = target: ATP-binding cassette sub-family B member 6 (Homo sapiens) (UniProt Q9NP58); experiment: ABCB6 transporter inhibitors, pilot screen, K562-ABCB6 cells, flow cytometry, validation set (AID 588550;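 active = inhibition above the screen-wide mean plus 3 SD, about 51%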;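 note: 0% = DMSO wells and 100% = benzethonium chloride 70 µM positive control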); settings: K562-ABCB6 porphyrin accumulation, 1 h, at 10 µM, stronger effect = higher value
[11] = promoters of myeloid differentiation in arrested cells, primary screen, cell-based, GFP/MAC1 double positive, flow cytometry, validation set (AID 588685;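 active = differentiation response of at least 50%, scaled between solvent and reference control, from cells with both markers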;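 note: compound exposure lasts four days before antibody staining and flow analysis; 0% = DMSO wells and 100% = 5 µM fulvestrant positive control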); settings: ER-HoxA9 marrow cells, stronger effect = higher value, normalized: vehicle 0, fulvestrant 100

AP-2 complex subunit beta (Homo sapiens), sequence (P63010 whole entry, looked up, the tested form may be a part, one chain of several): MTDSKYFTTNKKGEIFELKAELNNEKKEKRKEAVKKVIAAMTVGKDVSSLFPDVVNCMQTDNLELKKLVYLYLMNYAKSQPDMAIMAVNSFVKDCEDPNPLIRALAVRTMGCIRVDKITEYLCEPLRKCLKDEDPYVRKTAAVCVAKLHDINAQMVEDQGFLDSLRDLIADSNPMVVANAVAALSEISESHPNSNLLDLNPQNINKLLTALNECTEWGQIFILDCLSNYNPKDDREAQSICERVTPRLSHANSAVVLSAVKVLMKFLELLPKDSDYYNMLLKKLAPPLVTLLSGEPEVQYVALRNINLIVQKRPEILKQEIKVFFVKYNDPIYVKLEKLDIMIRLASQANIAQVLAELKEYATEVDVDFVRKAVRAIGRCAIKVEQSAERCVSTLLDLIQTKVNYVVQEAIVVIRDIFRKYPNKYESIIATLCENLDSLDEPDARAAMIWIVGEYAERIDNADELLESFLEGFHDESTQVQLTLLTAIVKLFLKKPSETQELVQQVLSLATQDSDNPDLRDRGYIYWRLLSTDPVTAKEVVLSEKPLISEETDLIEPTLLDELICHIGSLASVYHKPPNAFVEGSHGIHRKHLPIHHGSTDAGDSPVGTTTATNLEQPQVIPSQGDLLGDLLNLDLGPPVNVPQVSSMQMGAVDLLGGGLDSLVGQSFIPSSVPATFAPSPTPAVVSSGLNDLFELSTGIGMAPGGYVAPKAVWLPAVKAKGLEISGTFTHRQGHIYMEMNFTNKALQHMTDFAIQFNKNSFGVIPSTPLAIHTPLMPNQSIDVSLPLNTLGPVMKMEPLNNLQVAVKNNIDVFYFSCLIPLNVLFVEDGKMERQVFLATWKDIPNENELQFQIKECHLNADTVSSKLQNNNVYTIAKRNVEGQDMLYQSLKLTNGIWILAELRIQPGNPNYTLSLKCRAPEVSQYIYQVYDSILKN
Beta-adrenergic receptor kinase 1 (Homo sapiens), sequence (P25098 whole entry, looked up): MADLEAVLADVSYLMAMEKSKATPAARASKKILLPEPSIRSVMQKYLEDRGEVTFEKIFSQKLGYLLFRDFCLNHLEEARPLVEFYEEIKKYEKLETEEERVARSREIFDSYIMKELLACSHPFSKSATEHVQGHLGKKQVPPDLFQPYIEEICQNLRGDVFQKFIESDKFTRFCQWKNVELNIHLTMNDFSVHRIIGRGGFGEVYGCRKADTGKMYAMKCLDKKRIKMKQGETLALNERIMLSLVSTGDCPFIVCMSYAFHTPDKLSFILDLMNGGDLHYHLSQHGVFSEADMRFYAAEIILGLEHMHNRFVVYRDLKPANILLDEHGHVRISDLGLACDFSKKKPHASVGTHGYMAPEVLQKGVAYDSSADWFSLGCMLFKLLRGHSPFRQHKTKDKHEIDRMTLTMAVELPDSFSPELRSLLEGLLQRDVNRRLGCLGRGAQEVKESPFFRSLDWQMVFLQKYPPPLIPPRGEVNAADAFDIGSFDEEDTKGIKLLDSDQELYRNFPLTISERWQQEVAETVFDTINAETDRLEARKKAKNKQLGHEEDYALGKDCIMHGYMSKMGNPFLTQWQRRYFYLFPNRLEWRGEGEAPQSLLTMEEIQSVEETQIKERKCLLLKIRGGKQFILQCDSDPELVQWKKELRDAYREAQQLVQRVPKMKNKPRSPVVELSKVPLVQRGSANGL
Integrin beta-1 (Homo sapiens) + Integrin alpha-4 (Homo sapiens), sequence (P05556 whole entry, looked up): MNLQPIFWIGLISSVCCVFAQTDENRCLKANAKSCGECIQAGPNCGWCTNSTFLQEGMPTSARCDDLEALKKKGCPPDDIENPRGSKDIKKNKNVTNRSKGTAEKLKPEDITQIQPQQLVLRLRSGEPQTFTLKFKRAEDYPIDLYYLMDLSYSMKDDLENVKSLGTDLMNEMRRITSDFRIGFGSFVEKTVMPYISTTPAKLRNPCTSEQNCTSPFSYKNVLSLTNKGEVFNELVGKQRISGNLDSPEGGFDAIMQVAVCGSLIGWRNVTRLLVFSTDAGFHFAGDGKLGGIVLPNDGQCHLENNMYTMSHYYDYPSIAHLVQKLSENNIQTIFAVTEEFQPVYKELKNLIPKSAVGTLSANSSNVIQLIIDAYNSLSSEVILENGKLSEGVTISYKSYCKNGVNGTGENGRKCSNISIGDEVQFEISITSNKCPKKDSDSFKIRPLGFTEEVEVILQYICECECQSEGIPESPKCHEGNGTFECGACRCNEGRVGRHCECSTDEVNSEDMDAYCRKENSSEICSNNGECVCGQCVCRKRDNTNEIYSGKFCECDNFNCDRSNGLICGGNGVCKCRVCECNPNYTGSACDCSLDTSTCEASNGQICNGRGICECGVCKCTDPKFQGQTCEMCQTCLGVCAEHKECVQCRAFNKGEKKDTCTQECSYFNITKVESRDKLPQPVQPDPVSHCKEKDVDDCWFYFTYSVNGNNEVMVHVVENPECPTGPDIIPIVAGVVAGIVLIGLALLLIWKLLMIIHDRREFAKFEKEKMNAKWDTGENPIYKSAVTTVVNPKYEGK
Integrin beta-1 (Homo sapiens) + Integrin alpha-4 (Homo sapiens), sequence (P13612 whole entry, looked up): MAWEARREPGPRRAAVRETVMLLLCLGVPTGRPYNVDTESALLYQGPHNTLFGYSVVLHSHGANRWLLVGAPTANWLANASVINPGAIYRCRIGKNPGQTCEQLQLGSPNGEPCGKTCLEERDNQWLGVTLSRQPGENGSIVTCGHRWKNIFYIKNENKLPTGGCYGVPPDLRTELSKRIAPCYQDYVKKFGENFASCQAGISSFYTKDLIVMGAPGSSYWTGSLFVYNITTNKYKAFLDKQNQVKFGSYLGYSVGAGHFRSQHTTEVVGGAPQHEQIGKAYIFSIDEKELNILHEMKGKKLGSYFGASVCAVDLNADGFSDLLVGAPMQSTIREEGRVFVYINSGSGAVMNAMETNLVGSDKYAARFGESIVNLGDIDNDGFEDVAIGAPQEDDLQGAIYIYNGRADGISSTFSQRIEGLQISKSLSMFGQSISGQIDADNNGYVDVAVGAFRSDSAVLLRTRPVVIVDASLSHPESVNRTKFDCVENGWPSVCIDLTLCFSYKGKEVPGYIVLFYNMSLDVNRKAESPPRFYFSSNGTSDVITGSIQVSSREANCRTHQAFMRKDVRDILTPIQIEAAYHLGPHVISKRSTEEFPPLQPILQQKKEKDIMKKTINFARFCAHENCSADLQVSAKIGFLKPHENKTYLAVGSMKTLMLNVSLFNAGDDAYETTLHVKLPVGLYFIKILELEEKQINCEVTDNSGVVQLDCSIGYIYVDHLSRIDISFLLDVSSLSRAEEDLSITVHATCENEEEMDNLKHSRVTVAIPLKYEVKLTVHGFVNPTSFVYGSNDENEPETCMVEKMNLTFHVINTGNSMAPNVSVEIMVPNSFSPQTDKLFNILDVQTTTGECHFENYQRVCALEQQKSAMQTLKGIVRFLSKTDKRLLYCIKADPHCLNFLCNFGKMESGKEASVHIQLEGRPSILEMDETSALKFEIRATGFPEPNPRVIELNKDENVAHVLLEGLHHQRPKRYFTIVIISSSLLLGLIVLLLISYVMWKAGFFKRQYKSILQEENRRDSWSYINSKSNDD
Beta-2 adrenergic receptor (Homo sapiens), sequence (P07550 whole entry, looked up): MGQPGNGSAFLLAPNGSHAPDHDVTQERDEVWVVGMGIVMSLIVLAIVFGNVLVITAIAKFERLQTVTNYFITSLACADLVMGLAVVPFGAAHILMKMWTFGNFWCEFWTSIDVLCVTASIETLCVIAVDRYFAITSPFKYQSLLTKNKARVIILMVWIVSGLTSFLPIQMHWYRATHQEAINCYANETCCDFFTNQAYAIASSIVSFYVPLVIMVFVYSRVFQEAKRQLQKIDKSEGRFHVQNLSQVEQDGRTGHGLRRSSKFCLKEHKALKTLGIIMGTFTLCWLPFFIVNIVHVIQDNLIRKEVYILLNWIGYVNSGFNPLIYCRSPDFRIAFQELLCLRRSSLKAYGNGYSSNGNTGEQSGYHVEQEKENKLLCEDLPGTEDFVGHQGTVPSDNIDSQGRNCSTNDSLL
ATP-binding cassette sub-family B member 6 (Homo sapiens), sequence (Q9NP58 whole entry, looked up): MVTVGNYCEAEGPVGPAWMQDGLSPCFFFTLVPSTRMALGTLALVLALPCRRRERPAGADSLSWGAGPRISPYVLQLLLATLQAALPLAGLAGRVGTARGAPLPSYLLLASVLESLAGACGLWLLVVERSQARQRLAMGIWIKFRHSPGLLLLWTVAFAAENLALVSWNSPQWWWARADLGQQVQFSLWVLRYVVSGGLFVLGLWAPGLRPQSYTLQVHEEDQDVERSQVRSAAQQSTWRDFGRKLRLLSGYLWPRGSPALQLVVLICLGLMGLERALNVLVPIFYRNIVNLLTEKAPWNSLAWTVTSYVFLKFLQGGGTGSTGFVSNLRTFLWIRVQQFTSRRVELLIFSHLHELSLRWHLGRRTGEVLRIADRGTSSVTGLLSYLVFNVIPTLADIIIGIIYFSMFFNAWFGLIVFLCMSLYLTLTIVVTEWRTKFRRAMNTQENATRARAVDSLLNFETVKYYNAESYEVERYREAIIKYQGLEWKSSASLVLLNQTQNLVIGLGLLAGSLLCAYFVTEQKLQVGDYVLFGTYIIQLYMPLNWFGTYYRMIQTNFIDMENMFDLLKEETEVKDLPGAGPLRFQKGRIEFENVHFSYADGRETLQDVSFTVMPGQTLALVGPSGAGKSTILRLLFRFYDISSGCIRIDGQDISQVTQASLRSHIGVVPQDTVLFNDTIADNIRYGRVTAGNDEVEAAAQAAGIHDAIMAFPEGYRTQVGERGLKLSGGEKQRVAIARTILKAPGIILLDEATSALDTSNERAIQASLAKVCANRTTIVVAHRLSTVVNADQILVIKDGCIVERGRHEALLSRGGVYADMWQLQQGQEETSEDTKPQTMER

CC1(C)C2CCC1(C(=O)O)c1nc3ccccc3nc12 (configuration not stated)
61.8%: double positive events [1]
inactive: vesicle binding response [1] 372% | inhibition [2] -1.12% | superoxide response (% of plate) [3] 72.9% | aptamer binding inhibition [4] 2% | response [5] -10.7% | inhibition [6] 6.26% | response [7] 0.59% | binding (% of control) [8] 100% | efflux inhibition (fraction of control) [9] 0.04 | inhibition [10] 20% | differentiation response [11] -6.96%

O=C(CCCC(=O)OCC1CCCO1)OCC1CCCO1 (configuration not stated)
inactive: vesicle binding response [1] 131% | inhibition [2] 4.52% | superoxide response (% of plate) [3] 93.2% | aptamer binding inhibition [4] -3% | response [5] 2.91% | inhibition [6] -6.03% | response [7] 2.81% | binding (% of control) [8] 99.4% | efflux inhibition (fraction of control) [9] -0.02 | inhibition [10] 15% | differentiation response [11] 2.46%
65.5%: double positive events [1]

COc1cc2ccc(=O)oc2c(O)c1OCC=C(C)C
inactive: vesicle binding response [1] 190% | inhibition [2] -12.9% | superoxide response (% of plate) [3] 102% | aptamer binding inhibition [4] -1% | response [5] -9.13% | inhibition [6] -0.67% | response [7] -0.32% | binding (% of control) [8] 98.2% | efflux inhibition (fraction of control) [9] 0.05 | inhibition [10] 10% | differentiation response [11] 7.09%
63.7%: double positive events [1]

COc1cc2c3c(c1)C1(C(=O)N3C(C)(C)C=C2C)C(C#N)=C(N)Oc2cc(C)oc(=O)c21 (configuration not stated)
60.1%: double positive events [1]
inactive: vesicle binding response [1] 172% | inhibition [2] 2.3% | superoxide response (% of plate) [3] 96.8% | aptamer binding inhibition [4] -1% | response [5] -71.3% | inhibition [6] -6.4% | response [7] -0.54% | binding (% of control) [8] 110% | efflux inhibition (fraction of control) [9] 0.4 | inhibition [10] 5%
active: differentiation response [11] 79.2%

NC(=O)N1c2ccccc2C=Cc2ccccc21
inactive: vesicle binding response [1] 120% | inhibition [2] 5.61% | superoxide response (% of plate) [3] 112% | aptamer binding inhibition [4] 3% | response [5] 13.8% | inhibition [6] 1.72% | response [7] -12.4% | binding (% of control) [8] 98.5% | efflux inhibition (fraction of control) [9] -0.07 | inhibition [10] 11% | differentiation response [11] -3.11%
56%: double positive events [1]

CCC(=O)c1ccc(O)cc1
72%: double positive events [1]
inactive: vesicle binding response [1] 882% | inhibition [2] -6.68% | superoxide response (% of plate) [3] 87.9% | aptamer binding inhibition [4] 3% | response [5] -7.88% | inhibition [6] -11.7% | response [7] 3.37% | binding (% of control) [8] 94.5% | efflux inhibition (fraction of control) [9] -0.14 | inhibition [10] 19% | differentiation response [11] 10%

C=C(CC)C(=O)c1ccc(OCC(=O)O)c(Cl)c1Cl
inactive: vesicle binding response [1] 105% | inhibition [2] -4.21% | superoxide response (% of plate) [3] 98.5% | aptamer binding inhibition [4] 2% | response [5] 14.6% | inhibition [6] -9.01% | response [7] 1.56% | binding (% of control) [8] 108% | efflux inhibition (fraction of control) [9] -0.38 | inhibition [10] -92% | differentiation response [11] 1.64%
52.1%: double positive events [1]

CCN(CC)CCN1C(=O)C(=O)/C(=C(/O)c2c(C)[nH]c(C(=O)OC)c2C)C1c1cccnc1 (configuration not stated)
60.5%: double positive events [1]
inactive: vesicle binding response [1] 235% | inhibition [2] -19.5% | superoxide response (% of plate) [3] 95.2% | aptamer binding inhibition [4] 4% | response [5] 13.3% | inhibition [6] 0.35% | response [7] -2.49% | binding (% of control) [8] 103% | efflux inhibition (fraction of control) [9] 0.05 | inhibition [10] 9% | differentiation response [11] -12%

COc1cc(OC)c(C2C(C#N)=C(N)OC3=C2C(=O)CC(C)(C)C3)cc1OC (configuration not stated)
59.9%: double positive events [1]
inactive: vesicle binding response [1] 137% | inhibition [2] 5.61% | superoxide response (% of plate) [3] 109% | aptamer binding inhibition [4] 2% | response [5] 10.6% | inhibition [6] 5.17% | response [7] -1.86% | binding (% of control) [8] 102% | efflux inhibition (fraction of control) [9] -0.38 | inhibition [10] 13% | differentiation response [11] -11.9%

CCn1c2ccccc2c2cc(CC(N)=O)ccc21
60.8%: double positive events [1]
inactive: vesicle binding response [1] 153% | inhibition [2] 20.2% | superoxide response (% of plate) [3] 92.7% | aptamer binding inhibition [4] -1% | response [5] -19.5% | inhibition [6] 1.51% | response [7] -10.1% | binding (% of control) [8] 103% | efflux inhibition (fraction of control) [9] 0.04 | inhibition [10] 5% | differentiation response [11] -0.06%

O=P(c1ccccc1)(c1ccccc1)c1nc(-c2ccc(Cl)cc2)oc1N1CCOCC1
57.7%: double positive events [1]
inactive: vesicle binding response [1] 148% | inhibition [2] 4.27% | superoxide response (% of plate) [3] 135% | aptamer binding inhibition [4] 2% | response [5] -13.6% | inhibition [6] 7.65% | response [7] 3.02% | binding (% of control) [8] 105% | inhibition [10] -3% | differentiation response [11] -3.11%
active: efflux inhibition (fraction of control) [9] 0.435

OC(COCc1ccccc1)CN1CCN(Cc2ccc3c(c2)OCO3)CC1 (configuration not stated)
59.4%: double positive events [1]
inactive: vesicle binding response [1] 189% | inhibition [2] 7.76% | superoxide response (% of plate) [3] 110% | aptamer binding inhibition [4] 2% | response [5] 4.46% | inhibition [6] -4.35% | response [7] 4.61% | binding (% of control) [8] 97.8% | efflux inhibition (fraction of control) [9] -0.21 | inhibition [10] 4% | differentiation response [11] 8.8%

COc1ccc(C(=O)Nc2ccc(OC)c([N+](=O)[O-])c2)cc1Br
inactive: vesicle binding response [1] 113% | inhibition [2] 4.27% | superoxide response (% of plate) [3] 92.1% | aptamer binding inhibition [4] -1% | response [5] 8.89% | inhibition [6] 7.87% | response [7] 4.22% | binding (% of control) [8] 83.4% | efflux inhibition (fraction of control) [9] -0.175 | inhibition [10] 2% | differentiation response [11] -10.4%
59%: double positive events [1]

CCOC(=O)c1cnc2ccc(C(=O)OC)cc2c1Nc1ccc2c(c1)OCCO2
inactive: vesicle binding response [1] 266% | inhibition [2] 0.59% | superoxide response (% of plate) [3] 99.1% | aptamer binding inhibition [4] 6% | response [5] -25.7% | inhibition [6] -8.06% | response [7] -27.9% | binding (% of control) [8] 97.4% | efflux inhibition (fraction of control) [9] 0.08 | inhibition [10] -2% | differentiation response [11] -0.06%
63.9%: double positive events [1]

COc1ccc(N2C(=O)C3CCCN3C2=O)cc1 (configuration not stated)
61.6%: double positive events [1]
inactive: vesicle binding response [1] 146% | inhibition [2] -1.79% | superoxide response (% of plate) [3] 98.7% | aptamer binding inhibition [4] -1% | response [5] 7.47% | inhibition [6] 9.15% | response [7] 1.78% | binding (% of control) [8] 102% | efflux inhibition (fraction of control) [9] 0.12 | inhibition [10] 7% | differentiation response [11] 2.4%

CCc1cc2c3c(c(=O)oc2cc1O)CCCC3
67.8%: double positive events [1]
inactive: vesicle binding response [1] 257% | inhibition [2] -18.2% | superoxide response (% of plate) [3] 93.2% | aptamer binding inhibition [4] 1% | response [5] 1.88% | inhibition [6] -7.42% | response [7] 2.52% | binding (% of control) [8] 99.5% | efflux inhibition (fraction of control) [9] -0.21 | inhibition [10] 11% | differentiation response [11] 4%
